Compound activity as filed in PubChem.
D2 PAM-1 = positively modulates the human D2 dopamine receptor allosterically; P14416; HEK293 T-REx D2, calcium flux, EC20 dopamine potentiation; potentiation, % at 10 µM; hit rate 0.34% among 340,000;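 active = potentiation over 3 SD above the plate norm, cut at about 30% in these data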; note: 0% is about no effect
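Calcium flux readout, no-wash dye, 1 read/s. Inducible HEK293 Trex D2 line, overnight 30 C. Compound alone 180 s (agonist flags), then EC20 dopamine, another 180 s to score potentiation.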
D2 ag-1 = agonists of human D2 dopamine receptor (beta-arrestin); hit rate 0.084% among 360,000; AID 624465; DiscoveRx PathHunter D2 beta-arrestin, luminescence, 90 min; 100% = 57 uM dopamine signal; activation, % (concentration not given with the values); P14416; in the data active = activation above about 40%; inconclusive = between about 15% and that limit
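Agonist mode: compounds alone added to overnight-plated D2 PathHunter cells for 90 min at 37 C, with 57 uM final dopamine (EC100) defining full response. Beta-arrestin recruitment detected by chemiluminescent reagent, read after 1 h at ambient temperature.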
D2 ag-2 = agonists of human D2 dopamine receptor; P14416; HEK293 T-REx D2 cells, calcium flux agonist mode; activation, % at 2 µM; hit rate 0.53% among 340,000; AID 485358;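 active = activation over 3 SD above normal in the single-dose calcium agonist read, cut at about 30% in these data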; note: 0% is about no effect
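In this primary screen, compounds producing a positive calcium signal within 180 s of addition to tetracycline-induced, force-coupled HEK293 Trex D2 cells are flagged; cells are dye-loaded with a no-wash calcium kit beforehand.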
D2 PAM-2 = potentiates the human D2 dopamine receptor allosterically; P14416; DiscoveRx D2 beta-arrestin cells, luminescence, 90 min; 100% = 57 uM dopamine signal; potentiation, % (concentration not given with the values); hit rate 0.23% among 360,000; AID 624464; in the data active = potentiation above about 50%; inconclusive = mostly about 30% to 49%
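PathHunter D2 cells, attached overnight at 37 deg C, received compound in DMSO plus dopamine at EC20 (50 nM final) for 90 min at 37 deg C. Beta-arrestin recruitment was read as luminescence after 1 h with detection reagent at ambient temperature.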
D2 antagonist = antagonizes the human D2 dopamine receptor | inhibition, % at 10 µM | P14416 | hit rate 2% among 340,000 | HEK293 TREx D2 cells, calcium flux, dopamine EC80 | AID 485344; in the data active = inhibition above about 30%; inactive = below that, where a call was filed; note: 0% is about no effect
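Tetracycline-induced HEK293 TREx cells expressing D2 receptor forced-coupled to calcium signalling, loaded with no-wash calcium dye. Compounds added and calcium flux read 180 s, then dopamine added at EC80 and read a further 180 s.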
D3 arrestin ag = activates human D3 dopamine receptor beta-arrestin recruitment; shares compounds with D2 ag-2; DiscoveRx D3 beta-arrestin cells, luminescence, 90 min; Potency, µM (titrated, usually from 76.9 µM), for the others: at the highest dose activation, most hits filed as activators; hit rate 4% among 2,300; AID 720506;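 note: potency is the fitted concentration of half-maximal effect; 100% = dopamine control response; nearly all actives have a fitted effect of over 70% in size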
Target sequence (P35462 whole entry, looked up): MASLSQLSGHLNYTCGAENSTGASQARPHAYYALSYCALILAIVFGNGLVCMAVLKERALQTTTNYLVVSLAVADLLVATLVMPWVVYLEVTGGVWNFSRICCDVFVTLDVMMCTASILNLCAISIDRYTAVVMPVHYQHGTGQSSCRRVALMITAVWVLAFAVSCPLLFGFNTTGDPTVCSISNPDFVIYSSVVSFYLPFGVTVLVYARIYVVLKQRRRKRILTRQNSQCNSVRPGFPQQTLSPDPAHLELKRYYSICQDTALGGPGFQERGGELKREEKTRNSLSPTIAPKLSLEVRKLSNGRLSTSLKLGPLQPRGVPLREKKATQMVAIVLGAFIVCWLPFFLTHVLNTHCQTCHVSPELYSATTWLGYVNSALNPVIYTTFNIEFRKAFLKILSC
D2 ag-3 = D2 receptor agonism, beta-arrestin counterscreen; shares compounds with D2 ag-2; AID 720507; hit rate 5.9% among 2,300; DiscoveRx PathHunter D2 beta-arrestin, luminescence, 90 min; response scale: percent relative to full dopamine signal; Potency, µM (doses to about 76.9 µM), inactives show at the top dose activation, most hits filed as activators; note: potency is the fitted concentration of half-maximal effect; % of control where 0% means no effect; nearly all actives have a fitted effect of over 70% in size
* hit, by the source's call; ? = inconclusive; nt = no result given. Sampled rows, rich in hits. Any-hit rate of the full collection: about 2.4%. Unless noted, calls come from the whole dose curve; as a rule, active = well fitted activation curve with a large enough effect; inconclusive = small, poorly fitted or top-dose-only effect; inactive = flat fitted curve, though single readings scatter.

SMILES	D2 PAM-1	D2 ag-1	D2 ag-2	D2 PAM-2	D2 antagonist	D3 arrestin ag	D2 ag-3
CCc1ccc2oc(C(=O)N(Cc3ccc(N(C)C)cc3)Cc3ccco3)c(C)c2c1	-2.0	nt	1.5	nt	nt	nt	nt
O=C(CCNC(=O)c1ccc(Cl)cc1)NCCCN1CCOCC1	-9.5	-2.9	-0.2	-1.3	-18.4	-5.8%	-5.5%
COc1ccc(CNc2ncnc(N)n2)cc1	-6.3	-1.1	1.3	4.0	13.5	nt	nt
COc1cc(NC(=O)CN(c2ccc(C)cc2)S(=O)(=O)c2cccc3nonc23)cc(OC)c1	-1.1	nt	0.9	nt	nt	nt	nt
Cc1cc(C)n2nc(C(=O)Nc3ccn(Cc4ccccc4C)n3)cc2n1	0.4	0.0	51.0*	-0.9	-7.7	2.1%	-1.9%
CCOC(=O)C1CCN(Cc2cnc(NC(=O)OC)s2)CC1	-13.3	8.3	60.3*	-21.5	18.3	-2.2%	8.1%
Cc1n[nH]c(C)c1S(=O)(=O)N1CCC(C(=O)N2CCn3c2nc2ccccc23)CC1	-8.4	-7.2	47.8*	-33.6	39.3*	-28.8%	-12.2%
COc1ccc(C)cc1NC(=O)c1c(C(=O)Nc2cccc(C)c2C)sc2nc(C)cc(=O)n12	-12.4	nt	0.4	nt	nt	nt	nt
CC(=NCCc1c(C)[nH]c2ccc(OC(F)(F)F)cc12)C1=C(O)CC(c2ccccc2)CC1=O (stereo not given)	-2.5	11.4	3.9	2.4	14.0	-3.8%	1.0%
O=C(Cc1cccc(NC(=O)C2CCN(C(=O)C3CCC3)CC2)c1)Nc1cccc(C(=O)N2CCCCC2)c1	nt	1.2	nt	-0.9	nt	nt	nt
CC1=C(C(=O)Nc2ccccc2)C(c2ccncc2)n2nc(SCc3ccccc3F)nc2N1 (stereo not given)	nt	nt	0.0	nt	nt	nt	nt
Cc1cccc(C(=O)Nc2cccc(C(=O)OCc3cc(=O)n4c5c(sc4n3)CCCC5)c2)c1	-1.2	nt	1.7	nt	nt	nt	nt
COc1ccccc1N1CCN(CCCNC(=O)Nc2ccccc2C)CC1	-25.6	2.2	23.3	-11.5	86.9*	-11.5%	2.7%
Cc1cccc(CSc2nnc([C@@H]3CCCN3C(=O)OC(C)(C)C)o2)c1	0.0	-3.0	-1.2	-31.4	35.6*	-0.9%	-4.6%
Cn1ccc2cc(S(=O)(=O)N3CCN(C(=O)Nc4ccccc4F)CC3)ccc21	-1.2	nt	nt	nt	nt	nt	nt
COC(=O)c1c(-c2ccccc2OC)sc2ccccc12	-2.9	-0.6	-0.2	-5.1	-7.7	-4.7%	-1.8%
CCOC(=O)N1CCN(CCCc2ccccc2)CC1	2.5	12.1	1.7	-6.7	34.2*	9.2%	18.6%
CN=c1scc(-c2cccs2)n1/N=C/c1ccc(O)c(O)c1O	-21.9	181.8*	65.8*	108.7*	89.3*	25.1µM*	14.1µM*
CCOc1ccc(S(=O)(=O)NCCC2=CCCCC2)c2ccccc12	-19.0	1.3	2.0	-10.0	16.8	-3.4%	3.6%
O=C(C[n+]1cc(-c2ccccc2)n2c1CCC2)N1c2ccccc2Sc2ccccc21	-29.5	0.1	64.1*	-24.0	36.8*	0.7%	12.3%
O=C(O)Cc1sc(N/N=C\c2ccncc2)nc1-c1ccccc1	0.0	?	9.8	2.3	-13.5	?	2.5%
COc1cc(C(=O)N(CCCN(C)C)c2nc3c(OC)cccc3s2)cc(OC)c1OC	-14.7	nt	4.0	nt	nt	nt	nt
CCOC(=O)C1CCN(CC(=O)Nc2c(C(=O)OC)[nH]c3ccc(Cl)cc23)CC1	nt	8.3	0.4	10.5	-12.4	nt	nt
OC(COc1ccc2c(c1)OCO2)CN1CCN(c2ccc(F)cc2)CC1 (stereo not given)	-33.8	0.9	29.6	-5.6	75.8*	5.1%	-0.8%
CNCCC=C1c2ccccc2C=Cc2ccccc21	nt	-8.2	nt	-34.1	nt	nt	nt
SMILES	D2 PAM-1	D2 ag-1	D2 ag-2	D2 PAM-2	D2 antagonist	D3 arrestin ag	D2 ag-3
COc1cccc(C2CC(=O)Nc3cc(OC)c(OC)cc32)c1 (stereo not given)	5.6	3.2	-0.4	4.0	27.1	nt	nt
Brc1cccc(CN2CCN(c3ncccn3)CC2)c1	-16.8	73.3*	73.1*	?	84.7*	25.7%	11.2µM*
CC1=C(C(=O)N(C(C)C)C(C)C)CC(CC(=O)NCCCCc2ccccc2)C(=O)N1Cc1ccc(F)cc1 (stereo not given)	nt	1.9	nt	-3.7	nt	nt	nt
CC(C)NC[C@@H](O)c1ccc(O)c(O)c1	-2.4	3.0	15.9	23.4	-19.4	?	24.5%
CN(C)S(=O)(=O)c1ccc(Cl)c(NC(=O)CN2CCCC2)c1	-14.2	-3.4	0.5	-21.9	35.9*	nt	nt
O=C(Nc1cccc(Cl)c1)Nc1ccccc1OCc1cc(=O)n2ccccc2n1	10.3	nt	0.2	nt	nt	nt	nt
CCOc1ccc2oc(C(=O)NC3CCN(Cc4ccccc4)CC3)c(C)c2c1	-17.3	-4.9	-0.4	-14.4	-12.3	nt	nt
COc1ccc2nc(N(Cc3cccnc3)C(=O)C3CCCCC3)sc2c1	13.0	nt	0.5	nt	nt	nt	nt
CC(C)N(Cc1ccccc1)c1ncnc2c1nnn2C	2.6	nt	-0.7	nt	nt	nt	nt
COCCCNCCCCOc1ccc(C)cc1[N+](=O)[O-]	nt	-0.4	nt	-17.0	nt	nt	nt
FC(F)(F)c1cccc(NC(=S)N2CCN(c3ccccn3)CC2)c1	-11.9	-5.0	24.3	-7.3	1.5	3.6%	4.3%
COc1ccc(C(=O)NCC(=O)N/N=C/c2cn[nH]c2-c2ccccc2)cc1	nt	10.2	11.0	-3.4	19.1	-1.0%	7.5%
CCOC(=O)c1cc(-c2ccccc2)nn1Cc1ccccc1	18.7	nt	0.8	nt	nt	nt	nt
COc1ccc(C(OCC(O)CNCCc2ccc(S(N)(=O)=O)cc2)c2ccc(OC)cc2)cc1 (stereo not given)	8.4	-2.6	1.8	-10.6	13.0	nt	nt
COc1cccc(-c2nn(C)c3sc(C(=O)N4CCN(c5cccc(C)c5)C(C)C4)cc23)c1 (stereo not given)	-6.2	nt	0.4	nt	nt	nt	nt
O=C(CCN1CCN(c2ccccc2F)CC1)Nc1ccc2c(c1)OCO2	-19.5	?	80.2*	3.3	86.4*	?	?
Cc1nc(-c2ccc(S(=O)(=O)N3CCN(c4cccc(Cl)c4)CC3)cc2)co1	-9.0	nt	1.7	nt	nt	nt	nt
CCC(=O)Nc1ccc2c(c1)nc(CCN1CCN(c3ccccc3)CC1)n2C	-21.6	3.7	61.5*	-8.9	21.1	-5.4%	6.6%
COc1cc(CN2CCC(C(=O)N3CCN(c4ccccc4F)CC3)CC2)ccc1O	-21.5	7.9	38.9*	0.6	38.7*	?	22.1%
COc1cccc(C2Nc3ccccc3-c3nnc(SCc4ccccc4)nc3O2)c1OC (stereo not given)	6.2	nt	-2.3	nt	nt	nt	nt
